The panel holds about 83,000 compounds, 20% with a hit somewhere; the sample as a whole holds those more often.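 48-hour exposure, single concentration, 96-well plates; percent growth endpoint where 0 means no net growth. Active: below 10.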 The source made the active and inactive calls.
tested on: OVCAR-4 ovarian; assay: NCI-60 one-dose screen, 48 h (100 = growth as untreated, 0 = no growth, -100 = all killed); settings: 10 µM unless noted

Row | Compound | growth
1 | CC1CC(=O)C2=C(C1)Nc1ccc(Br)cc1CC2c1c[nH]c2ccc(Br)cc12 (stereo not drawn) | 74.4% (inactive)
2 | CC(C)(C)Nc1nc2c(OCCc3ccccc3)cccn2c1-c1cccc(Oc2ccccc2)c1 | 31.2% (inactive)
3 | CCCC/C(=C\c1ccc(O)c(O)c1)C(=O)NC(Cc1ccccc1)C(=O)C(=O)NCCc1ccc(OC)cc1 (stereo not drawn) | 92.7% (inactive)
4 | COC(=O)c1cccc(NC2=C(Cl)C(=O)c3nc(C)ccc3C2=O)c1 | -97.6% (active)
5 | NC1CC2(CCN(c3cnc(C(=O)Nc4cc(F)cc5cccnc45)cn3)CC2)C1 | 95.2% (inactive)
6 | COC(=O)c1ccc(NC2=C(Cl)C(=O)c3nc(C)ccc3C2=O)cc1 | 58.5% (inactive)
7 | CC(Nc1c(C#N)cnc2ccc(-c3cncc(-c4n[nH]c(=O)o4)c3)cc12)c1ccccc1 (stereo not drawn) | -5.14% (active)
8 | CC(=O)OC[C@]12CC[C@@H](C(=O)/C=C/c3cccnc3)[C@@H]1[C@H]1CC[C@@H]3[C@@]4(C)CC[C@H](OC(C)=O)C(C)(C)[C@@H]4CC[C@@]3(C)[C@]1(C)CC2 | 21.9% (inactive)
9 | CC(O)c1cccc(/C(N)=N/C(N)=N/c2nc3ccccc3s2)c1 (stereo not drawn) | 105% (inactive)
10 | CC(C)=CCC[C@](C)(O)[C@H]1CC[C@]2(C)[C@@H]1CC[C@@H]1[C@@]3(C)CC[C@H](N)C(C)(C)[C@@H]3CC[C@]12C | 97.5% (inactive)
11 | Cc1ccc2c(n1)C(=O)C(Cl)=C(Nc1cccc(C)c1C)C2=O | -97.6% (active)
12 | C[C@]12CC[C@H]3[C@@H](CC=C4C[C@@H](O)CC[C@@]43C)[C@@H]1CC[C@@H]2[C@](C)(O)CCc1cccnc1 | 21.9% (inactive)
13 | CN1CCN(c2ccc(Nc3nc(NCCCNS(=O)(=O)c4ccc(C(F)(F)F)cc4)c4sccc4n3)cc2)CC1 | -35% (active)
14 | Cc1ccc2c(n1)C(=O)C(Cl)=C(Nc1cccc(C(F)(F)F)c1)C2=O | -97.8% (active)
15 | O=C(CN1CCN(c2cc(=O)[nH]c3ccc(F)cc23)CC1)N(c1ccccc1)c1ccccc1 | 101% (inactive)
16 | Cc1[nH]c(C(=O)Nc2ccc(C(N)=O)cc2N2CCOC(C)C2)c(Cl)c1Cl (stereo not drawn) | 97.9% (inactive)
17 | CC1(C)CC[C@]2(C(=O)O)CC[C@]3(C)C(=CC[C@@H]4[C@@]5(C)CC[C@H](NOCCCN)C(C)(C)[C@@H]5CC[C@]43C)[C@@H]2C1 | 95.2% (inactive)
18 | Cc1ccc2c(n1)C(=O)C(Cl)=C(Nc1ccc(C#N)cc1)C2=O | -98.5% (active)
19 | CC(=O)Nc1nc(C)c(-c2csc(Nc3ccccc3)n2)s1 | 54.7% (inactive)
20 | O=C(/C=C/c1cccc(F)c1)c1cccc(OCCCCOc2cccc(C(=O)/C=C/c3cccc(F)c3)c2)c1 | 106% (inactive)
21 | O=S(=O)(NCCCNc1nccc(-c2[nH]c(-c3ccccc3)nc2-c2ccc(F)c(O)c2)n1)c1ccc(C(F)(F)F)cc1 | 67.8% (inactive)
22 | O=C(CCCCCCNC(=O)C(O)(O)C(F)(F)F)Nc1ncc(-c2ccccc2)s1 | 18.9% (inactive)
23 | CN(C)c1ccc(/C=N/Nc2nc(N/N=C/c3ccc(N(C)C)cc3)nc(N3CCCCC3)n2)cc1 | 106% (inactive)
24 | NC1[C@H]2CN(c3cnc(C(=O)Nc4cc(F)cc5cccnc45)cn3)C[C@@H]12 (stereo partly drawn) | 17.4% (inactive)
25 | Clc1cccc(/C=N/Nc2nc(N/N=C/c3cccc(Cl)c3)nc(N3CCCCC3)n2)c1 | 90.2% (inactive)
26 | CC(Nc1ncnc2ccc(-c3cnc4cnccn34)cc12)c1ccccc1 (stereo not drawn) | 41.4% (inactive)
27 | CN1CCN(c2ccc(Nc3nc(NCCNC(=O)c4ccccc4)c4sccc4n3)cc2)CC1 | 55.4% (inactive)
28 | O=C(CSc1nc2ccccc2c(=O)n1-c1ccccc1)N/N=C/c1ccc(Oc2ccc(Cl)cc2)cc1 | 73.7% (inactive)
